Bioassay records: PubChem BioAssay, National Center for Advancing Translational Sciences (NCATS)
Chronic BCR inh: chronic active BCR signaling inhibition | Potency, µM (series often up to 46.1 µM), hits mostly inhibitors | ABC-DLBCL IkBa-CBG/CBR reporter, luminescence ratio, 4 h | actives 0.05% (n = 340,000); active = well fitted inhibition curve with a large enough effect in the signal ratio, with a control signal flat, not every such curve was filed as active; inconclusive = small, poorly fitted or top-dose-only effect, or effect the other way, or a change in a side signal; the % refers to the signal ratio
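TMD8 ABC-DLBCL cells carrying doxycycline-inducible green luciferase fused to IkappaBalpha plus unfused red luciferase were exposed to compounds (up to 46 uM) for 4 hrs at 37C. Activity came from the overlap-corrected green/red luminescence ratio.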
TSHR antag: blocks TSH signaling through the human TSH receptor. P16473. TSHR-expressing cells, TSH-stimulated cAMP HTRF, 2 h; active compounds read low. activity change, negative = inhibition, % at 11.5 µM. actives 0.2% (n = 330,000). AID 504810;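 active = activity change below a set negative limit, meaning inhibition stronger than a set level, cut at about -70% in these data; inconclusive = activity change between two set negative limits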
Target sequence (P16473 whole entry, looked up): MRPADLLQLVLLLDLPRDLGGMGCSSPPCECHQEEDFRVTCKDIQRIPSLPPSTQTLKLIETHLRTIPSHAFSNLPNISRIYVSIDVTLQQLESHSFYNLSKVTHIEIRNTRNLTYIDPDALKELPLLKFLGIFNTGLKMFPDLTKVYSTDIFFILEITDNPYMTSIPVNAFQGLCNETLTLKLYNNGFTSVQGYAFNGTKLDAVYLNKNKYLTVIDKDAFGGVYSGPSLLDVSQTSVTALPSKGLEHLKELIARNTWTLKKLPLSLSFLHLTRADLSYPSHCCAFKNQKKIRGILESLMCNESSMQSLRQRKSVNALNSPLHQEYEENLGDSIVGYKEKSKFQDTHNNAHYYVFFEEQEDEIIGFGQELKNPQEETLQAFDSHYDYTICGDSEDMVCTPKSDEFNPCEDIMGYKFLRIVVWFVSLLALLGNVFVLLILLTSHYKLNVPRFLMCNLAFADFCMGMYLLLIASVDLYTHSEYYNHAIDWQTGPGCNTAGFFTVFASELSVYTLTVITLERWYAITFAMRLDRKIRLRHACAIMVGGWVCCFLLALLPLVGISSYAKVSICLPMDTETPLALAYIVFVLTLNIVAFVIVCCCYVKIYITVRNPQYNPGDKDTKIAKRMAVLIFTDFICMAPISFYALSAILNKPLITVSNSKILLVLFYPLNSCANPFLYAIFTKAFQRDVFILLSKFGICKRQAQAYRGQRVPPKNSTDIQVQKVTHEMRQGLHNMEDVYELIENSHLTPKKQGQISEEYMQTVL
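Read-out is FRET at 665 nm (cryptate excitation 337 nm) from a cryptate-tagged anti-cAMP antibody, competed by cell cAMP against cAMP-d2. Compounds are tested on freshly harvested TSHR cells challenged with 4nM TSH (EC80) for 2 hours at 37 deg C.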
S-ASM inh: blocks human secretory acid sphingomyelinase; Potency, µM (doses to about 57.5 µM), usual class: inhibitors; placental ASM, HMU-PC fluorogenic substrate, 60 min; actives 0.006% (n = 340,000); AID 504937; active = well fitted inhibition curve with a large enough effect; inconclusive = small, poorly fitted or top-dose-only effect; inactive = no such curve, though single readings can be large or run the other way
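Human placenta-derived ASM preincubated with compound 10 min at room temperature, then reacted with 9 uM (final) fluorogenic HMU-PC substrate for 60 min at 37 C. Stop solution raises pH to 10; fluorescence read at Ex 386/Em 447 nm.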
CtBP-E1A inh: CtBP/E1A binding inhibition; AlphaScreen GST-E1A/His-CtBP binding, 1536-well; active compounds read low; activity change, % (no concentration beside the values); actives 0.49% (n = 340,000)
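In 5 uL wells, 23 nL compound meets equimolar GST-E1A and His-CtBP (5X stock 125 nM each) for 2 h, 37 °C. Beads (5X, 50 ug/mL) then 1 h, 37 °C, dark.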
Six1-Eya2 inh: blocks human Six1 binding to Eya2; AlphaScreen GST-Six1/His-Eya2 binding, biochemical; active compounds read low; activity change, % (concentration not given with the values); Q15475+O00167; AID 651725; actives 0.56% (n = 360,000)
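Six1/Eya2 binding was read as AlphaScreen signal after compounds were pinned into GST-Six1 plus His-tagged Eya2 (5X stock 250/500 nM) in pH 8.0 Tris/NaCl/TCEP buffer, beads added, then incubated 1 h, 37 C, dark.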
A number is an active result; [ ] = dose if it differs, or a comment. Shown are actives, neighbours in structure and some others; about 0.85% of the full set was active somewhere. Cut-off read from the data, not from the text of the source, unless noted: active = activity change below about -65%; inconclusive = mostly about -30% to -63%; inactive = weaker than that.

How did CN(C)S(=O)(=O)c1cccc(NC(=O)CSc2cccc3cccnc23)c1 do in these assays?
Chronic BCR inh: inconclusive; TSHR antag: inactive; S-ASM inh: inactive; CtBP-E1A inh: -91; Six1-Eya2 inh: -91

Results for COc1ccccc1N1CCN(/N=C/C=C/c2ccccc2[N+](=O)[O-])CC1 ?
Chronic BCR inh: inconclusive; TSHR antag: inactive; S-ASM inh: inactive; CtBP-E1A inh: -65; Six1-Eya2 inh: inconclusive

What do the screens show for `O=C1c2ccccc2C(=O)N1CCCCSc1nnnn1-c1ccccc1`?
Chronic BCR inh: inactive; TSHR antag: -72; S-ASM inh: inactive; CtBP-E1A inh: inactive; Six1-Eya2 inh: inactive

Results for Cc1nc(-c2ccc(C)c(S(=O)(=O)N3CCC(C(=O)NCc4ccc(F)cc4)CC3)c2)no1 ?
Chronic BCR inh: inactive

Results for COc1ccc(-c2nc(-c3cccs3)c(-c3cccs3)[nH]2)cc1OC ?
Chronic BCR inh: inconclusive; TSHR antag: inactive; S-ASM inh: inactive; CtBP-E1A inh: -73.0; Six1-Eya2 inh: inconclusive

What do the screens show for `CCOC(=O)c1nnn(-c2ccccc2)c1C`?
Chronic BCR inh: inactive; TSHR antag: inactive; S-ASM inh: inactive; CtBP-E1A inh: inactive; Six1-Eya2 inh: inactive

What do the screens show for `CCCC(=O)NC1CC(=O)N(c2ccc3c(c2)OCCO3)C1` (stereo not drawn)?
Chronic BCR inh: inactive

Results for O=C1CSC(=S)N1/N=C/c1ccc(O)c(O)c1O ?
Chronic BCR inh: inactive; TSHR antag: inactive; S-ASM inh: inactive; CtBP-E1A inh: -93.7; Six1-Eya2 inh: -91.0

What do the screens show for `Clc1ccc(CSc2ccc(-c3ccccn3)nn2)cc1`?
Chronic BCR inh: inactive; TSHR antag: inactive; S-ASM inh: inactive; CtBP-E1A inh: inactive; Six1-Eya2 inh: inconclusive

How did Cc1nc(C)c(-c2csc(Nc3ccc(O)c(C(=O)O)c3)n2)s1 do in these assays?
Chronic BCR inh: inconclusive; TSHR antag: inactive; S-ASM inh: inactive; CtBP-E1A inh: inactive; Six1-Eya2 inh: -70.7

Results for CC1CCCCN1S(=O)(=O)c1cc2c(=O)nc3ccccn3c2cc1Cl (stereo not drawn) ?
Chronic BCR inh: inactive

What do the screens show for `CCOC(=O)C1CCCN(C2=C(NS(=O)(=O)c3ccc(Br)cc3)C(=O)c3ccccc3C2=O)C1` (stereo not drawn)?
Chronic BCR inh: inactive; TSHR antag: inactive; S-ASM inh: inactive; Six1-Eya2 inh: -71

What do the screens show for `CC(=O)NC(c1ccco1)c1cc(F)c2cccnc2c1O` (stereo not drawn)?
Chronic BCR inh: inconclusive; TSHR antag: inactive; S-ASM inh: inactive

How did Cc1sc(-c2cc3ccccc3oc2=O)nc1-c1ccc(Cl)cc1 do in these assays?
Chronic BCR inh: inactive

What do the screens show for `C/C(=N\NC(=O)c1ccccc1Cl)c1ccccn1`?
Chronic BCR inh: inconclusive; TSHR antag: inactive; S-ASM inh: inactive; Six1-Eya2 inh: -91

What do the screens show for `NC(CCc1ccccc1)c1csc(Nc2ccccn2)n1` (stereo not drawn)?
CtBP-E1A inh: -83; Six1-Eya2 inh: -73

How did CCOc1ccc(CCNC(=O)c2ccc3c(=O)[nH]c4c(C(=O)NC(C)C)sc(=S)n4c3c2)cc1 do in these assays?
Chronic BCR inh: inactive; TSHR antag: -85.5; S-ASM inh: inactive; Six1-Eya2 inh: inactive

How did Clc1ss/c(=N\c2ccccn2)c1Cl do in these assays?
Chronic BCR inh: inconclusive; TSHR antag: inactive; S-ASM inh: inactive; CtBP-E1A inh: -86; Six1-Eya2 inh: -92

How did COc1cc(/C=C(\C#N)C(=O)NC2CCCCC2)ccc1OCc1ccc(C(=O)O)cc1 do in these assays?
Chronic BCR inh: inconclusive; TSHR antag: inactive; S-ASM inh: inactive; CtBP-E1A inh: -93.4; Six1-Eya2 inh: inconclusive

How did Cc1cc2[nH]c(=O)c(=O)[nH]c2cc1S(=O)(=O)Nc1cccc(F)c1 do in these assays?
Chronic BCR inh: inconclusive; TSHR antag: inactive; S-ASM inh: inactive; Six1-Eya2 inh: inactive

What do the screens show for `Cc1ccc(-n2[nH]c(C)c(/C=N/NC(=O)c3ccc(O)cc3O)c2=O)cc1`?
Chronic BCR inh: inconclusive; TSHR antag: inactive; S-ASM inh: inactive; CtBP-E1A inh: inconclusive; Six1-Eya2 inh: inconclusive

What do the screens show for `Nc1cc2c3c(cccc3c1)C(=O)N(CCN1CCCC1)C2=O`?
Chronic BCR inh: inconclusive; TSHR antag: inactive; S-ASM inh: inactive; CtBP-E1A inh: inactive; Six1-Eya2 inh: inactive

Results for CCc1ccccc1NC(=O)CN(C)Cc1c(O)ccc2ccccc12 ?
Chronic BCR inh: inactive; TSHR antag: inactive; S-ASM inh: inactive; CtBP-E1A inh: inactive; Six1-Eya2 inh: inactive

What do the screens show for `O=[N+]([O-])c1ccccc1/C=C\C=N\N1CCN(c2ccccc2)CC1`?
Chronic BCR inh: inconclusive; TSHR antag: inactive; S-ASM inh: inactive; CtBP-E1A inh: inactive; Six1-Eya2 inh: -66

What do the screens show for `CN1C(=O)/C(=C2/C=Cc3ccccc3N2CCCS(=O)(=O)O)SC1=S`?
Chronic BCR inh: inconclusive; TSHR antag: inactive; S-ASM inh: inactive; CtBP-E1A inh: inactive; Six1-Eya2 inh: inactive

Results for CCCC[C@]12Cc3cc(C#N)ccc3C(O1)c1c(c3cc(F)ccc3oc1=O)O2 ?
Chronic BCR inh: inactive[9.22 µM]

How did O=[N+]([O-])c1ccccc1/C=C/C=N/N1CCCCC1 do in these assays?
Chronic BCR inh: inconclusive; TSHR antag: inactive; S-ASM inh: inactive; CtBP-E1A inh: inconclusive; Six1-Eya2 inh: -68

What do the screens show for `COc1cccc(CSc2nc3n(n2)C(CC(C)C)C(C(=O)Nc2ccccc2C)=C(C)N3)c1` (stereo not drawn)?
Chronic BCR inh: inactive

How did O=C(Nc1ccccc1F)c1cnccn1 do in these assays?
Chronic BCR inh: inactive; TSHR antag: inactive; S-ASM inh: inactive; CtBP-E1A inh: inactive; Six1-Eya2 inh: inactive

Results for Cc1cc(C)n(CC(=O)N/N=C/c2cc([N+](=O)[O-])ccc2O)n1 ?
Chronic BCR inh: inactive; TSHR antag: inactive; S-ASM inh: inactive; CtBP-E1A inh: -91.1; Six1-Eya2 inh: -88.0

How did COc1ccc(-c2nc3scc(CCNS(=O)(=O)c4c(C)cc(C)cc4C)n3n2)cc1OC do in these assays?
Chronic BCR inh: inactive

What do the screens show for `c1ccc(C(NCc2cccnc2)(c2ccccc2)c2ccccc2)cc1`?
TSHR antag: inactive

Results for Oc1c(N=Nc2nn[nH]n2)ccc2ccccc12 ?
CtBP-E1A inh: inconclusive; Six1-Eya2 inh: -76

Results for COc1ccc(-c2nc3ccccc3s2)cc1NC(=O)c1cccc(F)c1 ?
Chronic BCR inh: inactive

Results for COc1ccc(N2CC(C(=O)N/N=C/c3cc([N+](=O)[O-])ccc3O)CC2=O)cc1 (stereo not drawn) ?
Chronic BCR inh: inactive; TSHR antag: inactive; S-ASM inh: inactive; CtBP-E1A inh: -77.2; Six1-Eya2 inh: -89.6

What do the screens show for `CCCC[C@]12Cc3ccccc3C(O1)c1c(c3ccccc3oc1=O)O2`?
Chronic BCR inh: inactive[9.22 µM]

How did O=C(C1CCCCC1)N(Cc1cccnc1)c1nc2ccc(Cl)cc2s1 do in these assays?
Chronic BCR inh: inactive
